{"source": "PubChem BioAssay (NCI)", "note": "About 83,000 compounds went through this panel and 20% of them were active in at least one assay; those are over-represented in the sample as a whole.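 Note: values are percent growth. 100 is the growth of untreated cells, values between 100 and 0 indicate rising inhibition; between -100 and 0 indicates cell death.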 Calls of active or inactive are those of the source. How the source made its calls: active means growth percent below 10; inactive means the rest.", "data": [{"test_system": "HL-60(TB) leukemia", "assay": "NCI-60 one-dose screen, 48 h (100 = growth as untreated, 0 = no growth, -100 = all killed)", "details": "10 µM unless noted", "values": [{"smiles": "NC(=S)CN1CCOCC1", "growth": "-12.8% (active)"}, {"smiles": "COc1ccc(C(=O)COc2cccc(/C=C3\\CSc4ccccc4C3=O)c2)cc1", "growth": "-55.5% (active)"}, {"smiles": "O=C(CC(=O)C(F)(F)C(F)(F)C(F)(F)F)c1cc2ccccc2o1", "growth": "99.3% (inactive)"}, {"smiles": "FC(F)(F)c1cc(Nc2ccc3cc(OCCCN4CCOCC4)ccc3n2)ccc1Cl", "growth": "29% (inactive)"}, {"smiles": "NC(=O)c1cc(I)ccc1NC(=O)COc1ccc(Cl)cc1Cl", "growth": "76.9% (inactive)"}, {"smiles": "CC(CN1CCN(CCOCCO)CC1)CN1c2ccccc2Sc2ccc(Cl)cc21", "note": "(stereo not given)", "growth": "80.8% (inactive)"}, {"smiles": "Cc1ccc(NC(=O)NC2CCCCC2)cc1", "growth": "63.1% (inactive)"}, {"smiles": "C[n+]1c(/C=C/c2ccc([N+](=O)[O-])cc2)ccc2ccccc21", "growth": "99.3% (inactive)"}, {"smiles": "COc1cc2nc(NC3CCCC3)nc(NC3CCN(C(C)C)CC3)c2cc1OC", "growth": "88.7% (inactive)"}, {"smiles": "COc1ccc(/C=N/NC(=O)c2cnn3c2NC(c2ccccc2)C3)cc1OC", "note": "(stereo not given)", "growth": "36.4% (inactive)"}, {"smiles": "CCCC/C(=N\\N=C(N)N)c1ccc(F)cc1", "growth": "-30.9% (active)"}, {"smiles": "CC(C)CC(=O)C(CCc1ccccn1)C(C)C", "note": "(stereo not given)", "growth": "108% (inactive)"}, {"smiles": "O=C1CN(c2ccccc2)C(=O)C1C(=O)Nc1ccc(Cl)c(Cl)c1", "note": "(stereo not given)", "growth": "7.75% [100 µM] (active)"}, {"smiles": "Cc1cccc(Oc2ccc(Nc3ncnc4ccc(NC(=O)CNCCO)cc34)cc2Cl)c1", "growth": "-26.1% (active)"}, {"smiles": "O=C1c2ccccc2OC=C(c2ccccc2)N1CCCCNc1ccc(F)cc1", "growth": "45.3% (inactive)"}, {"smiles": "CCOC(=O)CC/C(C)=N\\Nc1ccc([N+](=O)[O-])cc1", "growth": "26.4% (inactive)"}, {"smiles": "CC1CN=C(c2cccc(-c3ccc(-c4ccccc4)o3)c2)N1", "note": "(stereo not given)", "growth": "-46.1% (active)"}, {"smiles": "CCc1nc2cc(/C=C/C(=O)NO)c(F)cc2c(=O)n1CCc1ccccc1", "growth": "-8.55% (active)"}, {"smiles": "Fc1ccccc1Nc1ccc2nnc(-c3ccncc3)n2n1", "growth": "92.6% (inactive)"}, {"smiles": "O=C(O)Cn1ccc2ccccc21", "growth": "104% (inactive)"}, {"smiles": "N=S(c1ccccc1[N+](=O)[O-])c1ccccc1[N+](=O)[O-]", "growth": "10.1% (inactive)"}, {"smiles": "CC(=O)OCC(=O)C1CCC=CC1OC(C)=O", "note": "(stereo not given)", "growth": "99.3% (inactive)"}, {"smiles": "COc1ccc(-c2nc3ncccn3c2/C=C/C(=O)c2cc(OC)c(OC)c(OC)c2)cc1", "growth": "1.2% (active)"}, {"smiles": "COc1cc(C(=O)Nc2ccc(N(C)C)cc2)cc(OC)c1OC", "growth": "95.8% (inactive)"}, {"smiles": "CCCNC(=O)Oc1ccc(/C(=C(/C)Cc2ccc(OC)cc2)c2ccc(OCCN3CCCCC3)cc2)cc1", "growth": "58.6% (inactive)"}, {"smiles": "CCC(C)/C(=C\\C#N)NCCCN/C(=C/C#N)C(C)CC", "note": "(stereo not given)", "growth": "64.6% (inactive)"}, {"smiles": "Clc1ccc(/C=C/c2nc(Nc3ccc(Cl)cc3)c3ccccc3n2)cc1", "growth": "102% (inactive)"}, {"smiles": "CC(C)N(C(=O)c1ccccc1)C(C)C", "growth": "100% (inactive)"}, {"smiles": "C=C1C(=O)O[C@H]2[C@H]1CC/C(COC(=O)CCSSCCC(=O)OC/C1=C/CC[C@@]3(C)O[C@H]3[C@H]3OC(=O)C(=C)[C@@H]3CC1)=C\\CC[C@@]1(C)O[C@@H]21", "growth": "-47.9% (active)"}, {"smiles": "O=C(/C(=C/c1ccc([N+](=O)[O-])cc1)SCc1ccccc1)c1ccc(Cl)cc1", "growth": "74.4% (inactive)"}, {"smiles": "CCCCCCCC/C=C/CCCCCCCC1=NC(C)(C)CN1c1ccccc1", "growth": "70% (inactive)"}, {"smiles": "CCCCOC(=O)C1OC(Oc2ccc3c(C)cc(=O)oc3c2)[C@@H](OC(C)=O)C(OC(C)=O)C1OC(C)=O", "note": "(stereo not given in full)", "growth": "102% (inactive)"}, {"smiles": "Cc1cc(C)n(Nc2nc3ccccc3[nH]c2=O)c(=O)c1C#N", "growth": "102% (inactive)"}, {"smiles": "CC1(C)CC(=O)C=C(N)C1", "growth": "71.8% (inactive)"}, {"smiles": "Cc1cc(Cc2cc(C)c(N)cc2N)c(N)cc1N", "growth": "85.6% (inactive)"}, {"smiles": "Nc1ccc(-c2cc3c(Nc4ccc(Oc5cccc(C(F)(F)F)c5)c(Cl)c4)ncnc3s2)cc1", "growth": "54.9% (inactive)"}, {"smiles": "O=C(Cc1ccccc1)NNc1nc(Cl)nc(N2CCN(C(c3ccccc3)c3ccccc3)CC2)n1", "growth": "58.2% (inactive)"}, {"smiles": "COc1ccc(C(=O)c2nccc3cc(OC)c(OC)cc23)cc1OC", "growth": "102% (inactive)"}, {"smiles": "Brc1ccccc1Nc1ccc2nnc(-c3ccncc3)n2n1", "growth": "96.4% (inactive)"}, {"smiles": "COc1cc(/C=C/c2cc(/C=C/c3ccc(O)c(OC)c3)n(C(=O)Cc3ccccc3)n2)ccc1O", "growth": "-9.93% (active)"}]}]}
